Potency data for 15 molecules are collected here from PubChem BioAssay (NCATS).

Inconclusive results are not listed. Where a call stands in place of a potency, no number is given. Activity calls are given as the source filed them. Calls follow the shape of the dose curve; as a rule, active = well fitted inhibition curve with a large enough effect; inconclusive = small, poorly fitted or top-dose-only effect; inactive = no such curve, though single readings can be large or run the other way.
Potency is read from the fitted curve at half-maximal effect.

A short description of the assay: P-glycoprotein substrates identified in KB-3-1 adenocarcinoma cell line, qHTS therapeutic library screen (AID 1346986). Also: nearly all actives have a fitted effect of over 60% in size.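 Also: potency is for cytotoxicity meaning loss of cell viability.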 The conditions noted are these: KB-3-1 parental cells viability, CellTiter-Glo, 72 h; series mostly up to 44.5 µM. The method, boiled down:
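Resistance attributable to P-gp was assessed by comparing AC50 in KB-8-5-11 with parental KB-3-1 and by tariquidar reversal. Cells were exposed 72 h and viability read by CellTiter-Glo.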
With `O=C(O)c1cc(N(Cc2ccc(C3CCCCC3)cc2)C(=O)c2ccc(Oc3ccccc3)cc2)ccc1O`, the Potency result was “inactive”. With `C=C1C(=O)OC[C@@H]1C/C=C(\C)CC1CC(C)C(=O)O1` (stereo not given in full) the entry was “inactive”; with `C=C1C(=O)O[C@@H]2/C=C(\CO)CC/C=C(\CO)[C@H](OC(C)=O)C(OC(=O)C(C)CC)C12` (stereo not given in full), “inactive”. `O=C(/C=C/c1ccccc1O)O[C@@H]1O[C@H](CO)[C@@H](O)[C@H](O)[C@H]1O`: the Potency entry is “inactive”. Next, `C=C1C(=O)OC2/C=C(\CO)CC/C=C(\C=O)C(OC)C(OC(=O)C(C)CC)C12` (stereo not given): “inactive”; `Fc1ccc(-c2nc(-c3ccccc3F)[nH]c2-c2ccncc2)cc1`: “inactive”; `CC#CCn1c(N2CCCC(N)C2)nc2c1c(=O)n(Cc1nc(C)c3ccccc3n1)c(=O)n2C` (stereo not given): “inactive”. Next, `CC(=O)O[C@@H]1CC[C@@]2(C)C(CC[C@]3(C)C2[C@H](O)C=C2[C@H]4[C@@H](C)[C@H](C)CC[C@]4(C)CC[C@]23C)[C@@]1(C)C(=O)O` (stereo not given in full): “inactive”; `Cc1[nH]c2ccccc2c1CCNC(=O)c1cccs1`: “inactive”. Next, `N#Cc1cc(-c2ccnc(Nc3ccc(N4CCOCC4)cc3)n2)ccc1OC1CCOCC1`: 13 µM (active); `CC/C(C)=C/C(=O)OC1C(OC2(C)CCC3C(C4C(C)CCC42)C3(C)C)OC(C)C(O)C1O` (stereo not given): “inactive”; `O=C(O)CCc1nccc2c1[nH]c1ccccc12`: “inactive”. For `COC1=CC(=O)C=C(C)C12Oc1c(Cl)c(OC)cc(OC)c1C2=O` (stereo not given), the Potency result was “inactive”. Next, `NC(=O)c1ccccc1Nc1ccnc(Nc2cccc(O)c2)n1`: 1.3 µM (active); `Cn1ncc(Cl)c1-c1cc(C(=O)N[C@H](CN)Cc2ccc(F)c(F)c2)oc1Cl`: 11.6 µM (active).
